HPGD block: qHTS Assay for Inhibitors of HPGD (15-Hydroxyprostaglandin Dehydrogenase) | purified HPGD, NADH fluorescence kinetic, PGE2 substrate | Potency, µM, for inactives: at the highest dose activity change, negative = inhibition, hits mostly inhibitors | 4.3% of 150,000 active | AID 894, 2007; active = well fitted inhibition curve with a large enough effect, not every such curve was filed as active; inconclusive = small, poorly fitted or top-dose-only effect, or another doubt; inactive = no such curve, though single readings can be large or run the other way
Target sequence (P15428 whole entry, looked up): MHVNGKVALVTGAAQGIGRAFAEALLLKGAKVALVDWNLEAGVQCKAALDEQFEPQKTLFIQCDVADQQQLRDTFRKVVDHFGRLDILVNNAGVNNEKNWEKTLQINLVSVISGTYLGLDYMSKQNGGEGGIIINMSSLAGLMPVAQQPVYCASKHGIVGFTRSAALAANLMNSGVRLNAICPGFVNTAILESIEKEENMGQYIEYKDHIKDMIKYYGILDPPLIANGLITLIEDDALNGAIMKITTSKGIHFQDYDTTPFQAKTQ
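NADH formation kinetics: reaction with 30 uM PGE2 and 1 mM NAD+ (final), 20 nM enzyme, Tris-HCl pH 8 with Tween 20, after 15 min compound preincubation at room temperature. Fluorescence change, last versus first of five reads.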
Luc counter: Counterscreen for Luciferase (Kinase-Glo TM) Inhibition; Luciferin 4-monooxygenase (Photuris pensylvanica), Q27757; Kinase-Glo luciferase, ATP luminescence, 8 min; Potency, µM (doses to about 38.3 µM), without a hit: top-dose activity change, negative = inhibition, most hits filed as inhibitors; 0.28% of 200,000 active; AID 1379, 2008; note: nearly all actives have a fitted effect of over 60% in size
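Inhibition of Kinase-Glo luciferase light generation was assessed at 10 uM ATP in pH 7.2 imidazole buffer, with luminescence measured after eight minutes at ambient temperature.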
ALDH1A1 block: qHTS Assay for Inhibitors of Aldehyde Dehydrogenase 1 (ALDH1A1); Purified ALDH1A1, NADH fluorescence, propionaldehyde substrate; 7.3% of 220,000 active; Aldehyde dehydrogenase 1A1 (Homo sapiens), P00352; AID 1030, 2008; Potency, µM (highest dose often 75.3 µM), without a hit: at the top dose activity, negative = inhibition, actives largely listed as inhibitors; active = well fitted inhibition curve with a large enough effect, not every such curve was filed as active; inconclusive = small, poorly fitted or top-dose-only effect, or another doubt; inactive = no such curve, though single readings can be large or run the other way;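 note: plate controls were no enzyme wells and a reference inhibitor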
Target sequence (P00352 whole entry, looked up): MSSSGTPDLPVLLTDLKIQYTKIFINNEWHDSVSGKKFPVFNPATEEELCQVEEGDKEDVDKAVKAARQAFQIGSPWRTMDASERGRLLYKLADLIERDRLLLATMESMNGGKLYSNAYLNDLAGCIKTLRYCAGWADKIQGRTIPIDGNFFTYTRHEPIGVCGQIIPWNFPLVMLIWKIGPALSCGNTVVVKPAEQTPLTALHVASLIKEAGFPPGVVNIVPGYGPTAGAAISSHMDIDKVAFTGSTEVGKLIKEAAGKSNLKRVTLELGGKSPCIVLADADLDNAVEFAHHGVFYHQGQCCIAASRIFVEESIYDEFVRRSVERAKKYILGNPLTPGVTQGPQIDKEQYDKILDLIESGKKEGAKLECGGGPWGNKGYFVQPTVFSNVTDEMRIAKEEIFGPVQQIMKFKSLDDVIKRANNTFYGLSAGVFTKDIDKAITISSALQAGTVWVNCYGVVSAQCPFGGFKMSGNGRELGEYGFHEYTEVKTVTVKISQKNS
IMPase Li cell: qHTS Assay for Identifying the Cell-Membrane Permeable IMPase Inhibitors: Potentiation with Lithium; CHO-M1 cells, IP1 TR-FRET (IP-One), carbachol + lithium; Potency, µM (doses to about 59.4 µM), without a hit: at the highest dose activity, negative = IMPase inhibition, hits mostly inhibitors; 0.35% of 210,000 active;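 note: IP1 builds up when IMPase is blocked and the TR-FRET signal falls; plate controls were basal vehicle for no effect and high inhibitor control for full effect; nearly all actives have a fitted effect of over 50% in size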
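Steps: plate 2000 CHO-M1 cells per well and culture 16–30 h; add compound and lithium; incubate 30 min, 37C; add d2-IP1 tracer and Eu cryptate anti-IP1 antibody in lysis buffer; read after 10 min at room temperature.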
Lamin A splicing: qHTS Assay for Modulators of Lamin A Splicing. Potency, µM (highest dose often 46.1 µM), for the others: at the highest dose ratio change, negative = inhibition, hits mostly inhibitors. 0.01% of 200,000 active. HeLa LMNA splicing GFP/RFP minigene ratio, 48 h. AID 1487, 2009; active = well fitted inhibition curve with a large enough effect in the signal ratio, with a control signal flat, not every such curve was filed as active; inconclusive = small, poorly fitted or top-dose-only effect, or effect the other way, or a change in a side signal; the % refers to the signal ratio
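Read-out is the ratio of GFP to DsRed2 object intensity, acquired by 488 nm laser-scanning cytometry on HeLa lamin A-EGFP minigene reporter cells. Compound incubation 48 hrs at 37 °C in Opti-MEM with 2% FBS; DMSO 0.5% final.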
An asterisk follows results filed as active; i = inactive; ? = inconclusive; · = no result given; [ ] = dose if it differs, or a comment. Rows were chosen to be rich in hits. Some 9% of all compounds tested hit in one or more screens of this group. Unless noted, calls come from the whole dose curve; as a rule, active = well fitted curve in the direction sought with a large enough effect; inconclusive = small, poorly fitted or top-dose-only effect, or another doubt; inactive = no such curve, though single readings can be large; an effect the other way counts as inactive or inconclusive. Unless noted, % is set by controls: 0 for no effect and ±100 for the full control effect; potency is the fitted concentration of half-maximal effect.

SMILES	HPGD block	Luc counter	ALDH1A1 block	IMPase Li cell	Lamin A splicing
COc1ccc(NC(=O)N2CCCC3(CCN(S(=O)(=O)c4ccccc4)CC3)C2)cc1	-7.4%	-1.8%	14.1µM*	16.4%	·
Cc1cnc(CNc2ccnc(-c3cccc(C#N)c3)n2)cn1	·	·	?	17.3%	-6.0%
CCN(CC)c1ccc(NC(=O)c2ccccc2F)cc1S(=O)(=O)Nc1ccccc1OC	14.1µM*	-2.6%	4.47µM*	9.5%	-10.0%
O=C1CC(SCCO)C(=O)N1c1ccc(Oc2ccccc2)cc1 (stereo not given)	-14.5%	2.0%	14.1µM*	5.3%	-7.3%
CN(C)c1ncc2nc(CCc3ccccc3)c(=O)n(Cc3cccs3)c2n1	·	·	?	9.2%	-11.5%
Cc1ccc(N(CC(C)C)S(=O)(=O)c2nnc(NC(=O)c3cccs3)s2)cc1	·	·	·	·	12.0%[46 µM]
O=C(CCSc1ccccc1)NCCSCc1ccco1	·	·	11.2µM*	·	-14.7%
Cc1cccc(OCCn2nc(C(=O)O)c3ccccc3c2=O)c1	28.2µM*	-4.0%	-11.8%	40.6%[38.3 µM]	13.6%
CN1CCN(NC(=S)Nc2ccccc2)CC1	·	-1.3%	15.3%	6.2%	·
FC(F)(F)c1cnc(NNC(=S)Nc2cccnc2)c(Cl)c1	·	-0.7%	2.24µM*	-3.6%	?
CN=C1NN=C(c2cc(C)n(-c3ccc(Cl)cc3)c2C)CS1	·	-5.8%	8.91µM*	-0.3%	-12.2%[46 µM]
Cc1cccc(CSCc2nnc(N)s2)c1	28.2µM*	-1.6%	?	-6.6%	-13.7%
Cc1noc(NS(=O)(=O)c2ccc(N/C=C\C(=O)c3cccc4ccccc34)cc2)c1C	·	1.2%	3.98µM*	11.6%	·
CC(C)N(CC#CCC(O)(c1ccccc1)C1CCCC1)CCO (stereo not given)	·	-2.2%	28.2µM*	18.7%	·
O=C(COc1ccccc1)NCCSCc1ccco1	22.4µM*	4.8%	?	2.0%	-7.4%
CCOCC(=O)Nc1nc2ccc(C)cc2s1	-9.2%	-8.2%	12.6µM*	4.5%	-11.8%
Cc1ccc(NC(=O)c2ccc3nc(Cc4ccccc4)oc3c2)cc1F	·	·	·	·	2.8%[46 µM]
COc1ccc2c(c1)O[C@@H](c1cccc(C(F)(F)F)c1)[C@H](OC(=O)NS(=O)(=O)c1ccc(C)cc1)C2=O	-2.5%	1.1%	15.7%	0.6%	·
CCOC(=O)c1c(N)sc2c1C1CCN2CC1	·	·	-9.7%	·	3.2%
CCN(CC#CCC(O)(c1ccccc1)C1CCCC1)C(C)C (stereo not given)	-2.6%	-2.1%	19.2%	13.0%[38.3 µM]	3.1%
NCCn1c(-c2ccccc2)cc(C(=O)O)c1-c1ccccc1F	-18.8%	0.4%	?	9.6%	-9.9%
CC(=O)c1ccc(NC(=O)CN2C(=O)/C(=C/C=C/c3ccccc3)SC2=S)cc1	-19.0%	1.5%	-2.7%	5.0%	?
CCN(CC)S(=O)(=O)c1ccc(Cc2ncc(C(F)(F)F)cc2Cl)s1	-17.5%	-2.4%	?	28.5%[38.3 µM]	?
CCOC(=O)c1ccc(-n2c(C)ccc2C)cc1	?	1.0%	-5.3%	4.8%	9.4%
Cc1ccc(CNC(=O)c2ccc3c(=O)[nH]c4c(C(=O)NCC5CCCO5)sc(=S)n4c3c2)cc1 (stereo not given)	·	-0.1%	?	-10.8%	·
SMILES	HPGD block	Luc counter	ALDH1A1 block	IMPase Li cell	Lamin A splicing
Cc1[nH]n(-c2ccccc2)c(=O)c1/C=N/NC(=O)C(C)C	·	-3.2%	25.1µM*	10.5%	?
COc1ccc(-c2cc(=O)oc3cc(OCC(C)=O)ccc23)cc1	31.6µM*	1.6%	?	-1.0%	?
Cc1ccccc1NC(=S)NNc1ncc(C(F)(F)F)cc1Cl	-12.7%	15.7%	10µM*	12.1%[38.3 µM]	?
COCC(=O)N1CCC2(CC1)CN(c1ccc(-c3ccccc3)cc1)C2	?	0.9%	?	21.1%	·
NN/C(=C\[N+](=O)[O-])Nc1ccc(Cl)cc1	·	5.7%	28.2µM*	13.4%	?
CSc1nnc2c3cc(F)ccc3n(Cc3ccccc3)c2n1	-10.9%	-0.5%	?	16.1%[38.3 µM]	5.1%
Cc1ccc(C(=S)N2CCN(Cc3ccccc3)CC2)cc1	·	2.0%	?	8.0%	?
O=C(Oc1ccc(C(=S)N2CCOCC2)cc1)c1ccccc1	·	-3.1%	-1.9%	-3.5%	22.6%[46 µM]
CC1CCCN(c2nc(NCc3ccco3)nc(N)c2[N+](=O)[O-])C1 (stereo not given)	-22.1%	-1.3%	2µM*	-3.1%	?
COCCn1c(-c2ccco2)csc1=Nc1cccnc1	-17.4%	-3.5%	?	18.8%[38.3 µM]	3.2%
Fc1ccccc1NC(=S)NNc1ncc(C(F)(F)F)cc1Cl	-25.3%	-2.7%	2.24µM*	20.4%[38.3 µM]	-8.7%
CCNc1ccc(S(=O)(=O)N(C)C)cc1NCC(=O)Nc1ccc(F)c(Cl)c1	-9.1%	1.2%	25.1µM*	7.5%	?
Cn1c(=O)c2[nH]c(=O)cnc2n(C)c1=S	·	2.3%	20µM*	5.9%	0.3%[46 µM]
COc1cccc(CN(CC2CCCO2)C(=O)c2cc3ccccc3oc2=O)c1 (stereo not given)	·	-7.5%	15.8µM*	17.4%	-7.1%[46 µM]
O=C1C2C3C=CC(C3=C(c3ccccc3)c3ccccc3)C2C(=O)N1CCO (stereo not given)	-4.5%	-2.8%	?	33.9%[38.3 µM]	-0.2%
CC(=C\c1ccccc1)/C=C1/SC(=S)N(C(C(=O)O)C(C)C)C1=O (stereo not given)	·	4.8%	-5.1%	-0.9%	?
CCc1cccc(OCCN2CCCC2)c1	-5.8%	-1.6%	22.4µM*	9.5%	1.8%
COc1cc(/C=N/n2c(C)n[nH]c2=S)ccc1OCc1ccc(F)cc1	2.82µM*	-1.4%	?	16.2%	13.3%
O=[N+]([O-])c1cccc(S(=O)(=O)c2cccc([N+](=O)[O-])c2)c1	·	-1.0%	-2.5%	9.0%	-14.3%[46 µM]
CC(C)Cn1c(-c2ccc(Br)cc2)c[nH]c1=S	·	-3.1%	?	12.1%	·
Nc1nc(CSc2n[nH]c(-c3ccccc3)n2)nc(Nc2ccccc2)n1	12.6µM*	1.2%	?	14.8%[38.3 µM]	-10.3%
N#Cc1c(/N=C/c2ccc(Br)s2)sc2c1CCC2	-11.5%	-0.3%	?	1.4%	0.5%
CCOC(=O)c1cc(=O)[nH]c2ccccc12	·	-0.7%	0.3%	0.2%	15.3%[46 µM]
O=C(Nc1ccccc1)c1ccc(N2CCN(c3ccccc3)CC2)c(S(=O)(=O)N2CCOCC2)c1	?	1.7%	?	-13.6%[38.3 µM]	-6.7%
Cc1cc([N+](=O)[O-])ccc1NC(=S)NC(=O)Cc1ccccc1	17.8µM*	-5.6%	?	19.9%[38.3 µM]	23.0%
CC1CCC(NC(=O)c2ccc(/C=C3\Oc4ccccc4N(C)C3=O)cc2)CC1 (stereo not given)	?	-4.5%	1.6%	-1.0%	?

Assay outcomes: PubChem BioAssay, National Center for Advancing Translational Sciences (NCATS)
